In the library only some 3% were active in any assay of this set; here they are far more common.
TRb SRC2 PPI = disrupts binding of human TR beta to SRC2 | Potency, µM (top dose mostly 106 µM), inactives show top-dose activity change, negative = inhibition, usual class: inhibitors | AID 1469 | 280,000 tested, 0.065% active | P10828 | TRbeta-SRC2 peptide binding, fluorescence polarization; receptor liganded with 1 µM T3;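 also: plate controls were bound peptide for no effect and peptide without receptor for full effect; nearly all actives have a fitted effect of over 50% in size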
Target sequence (P10828 whole entry, looked up): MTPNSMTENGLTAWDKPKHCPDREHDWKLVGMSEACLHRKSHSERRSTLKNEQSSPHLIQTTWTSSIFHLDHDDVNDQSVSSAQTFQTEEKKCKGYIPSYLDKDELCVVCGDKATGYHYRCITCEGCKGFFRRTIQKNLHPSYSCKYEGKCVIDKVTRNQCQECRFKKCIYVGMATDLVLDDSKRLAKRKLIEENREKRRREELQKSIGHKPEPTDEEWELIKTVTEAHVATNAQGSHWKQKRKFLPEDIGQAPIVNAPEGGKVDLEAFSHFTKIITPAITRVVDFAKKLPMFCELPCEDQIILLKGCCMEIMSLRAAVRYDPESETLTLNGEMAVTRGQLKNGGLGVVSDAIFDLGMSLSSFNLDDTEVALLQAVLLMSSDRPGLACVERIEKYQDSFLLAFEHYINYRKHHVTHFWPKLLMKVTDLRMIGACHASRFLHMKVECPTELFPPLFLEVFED
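Compounds were added to 0.6 uM TRb ligand-binding domain and 20 nM Texas Red-labeled SRC2 peptide in Tris buffer containing 1 uM T3, incubated 5 hr at ambient temperature, then read by fluorescence polarization.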
Tau fibril ThT = inhibitors of human tau fibril formation, thioflavin T binding; P10636; recombinant tau K18 P301L, heparin-induced fibrillization, ThT fluorescence; Potency, µM (top dose mostly 57.4 µM), without a hit: at the top dose activity, negative = inhibition, hits mostly inhibitors; 270,000 tested, 2.1% active; AID 1460; also: nearly all actives have a fitted effect of over 55% in size
Target sequence (P10636 561-689 P618L limits assumed): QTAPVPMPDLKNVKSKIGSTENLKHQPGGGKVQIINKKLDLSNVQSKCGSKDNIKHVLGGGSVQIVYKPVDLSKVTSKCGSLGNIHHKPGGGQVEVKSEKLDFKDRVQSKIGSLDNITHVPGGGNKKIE
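K18 P301L tau (15 uM + 0.24 uM Alexa 594-tagged), heparin 20 uM, NaOAc pH 7, 6 h 37 C; ThT 30 uM, 1 h RT, ex 450/em 510 nm.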
Tau fluor cs = counter-screen for tau fibril formation inhibitors | tau K18 P301L Alexa594 fluorescence, heparin fibrillization | Potency, µM (highest dose often 57.7 µM), without a hit: at the highest dose activity change, negative = decrease | 280,000 tested, 0.93% active; also: nearly all actives have a fitted effect of over 55% in size
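Human tau K18 P301L (15 uM unlabeled, 0.24 uM Alexa 594-labeled) in 100 mM sodium acetate pH 7 with 20 uM heparin, 6 hr at 37 C. ThT 30 uM added, 1 hr ambient; Alexa 594 FP and total fluorescence read at 555/632 nm.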
Tau FP inhib = tau fibrillization inhibition (FP); K18 P301L tau heparin fibrillization, Alexa594 FP, 6 h; Potency, µM (top dose mostly 57.7 µM), for the others: top-dose activity, negative = inhibition, actives largely listed as inhibitors; 280,000 tested, 0.39% active; AID 1468; also: nearly all actives have a fitted effect of over 55% in size
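Human K18 P301L fragment (15 uM unlabeled plus 0.24 uM Alexa 594-labeled) in 100 mM sodium acetate pH 7 with compound, aggregation induced by 20 uM heparin for 6 hr at 37 C. ThT (30 uM) added for 1 hr, then Alexa 594 FP read.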
TexasRed fluor = counter-screen for TRb-SRC2 inhibitors: fluorescence interference; TRb/SRC2 Texas Red total fluorescence interference; Potency, µM (doses to about 106 µM), for inactives: at the highest dose fluorescence change, negative = quenching; 280,000 tested, 0.29% active; active = well fitted curve in either direction with a large enough effect; inconclusive = small, poorly fitted or top-dose-only effect
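Human TRβ ligand-binding domain (0.6 uM) and Texas Red SRC2 peptide (20 nM) in Tris buffer with 1 uM T3 and 5% DMSO were incubated with pinned compound for 5 hr at ambient temperature. Total fluorescence was computed as S + 2P (555/632 nm).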
Starred values were filed as active, the others as inactive; ? = inconclusive; . = no result given; ! = not active in a repeat; [ ] = another dose, or the depositor's remark. Unless noted, calls follow the shape of the dose curve; as a rule, active = well fitted curve in the direction sought with a large enough effect; inconclusive = small, poorly fitted or top-dose-only effect, or another doubt; inactive = no such curve, though single readings can be large; an effect the other way counts as inactive or inconclusive. Unless noted, % is scaled to controls: 0 for no effect and ±100 for the full control effect; potency is read from the fitted curve at half-maximal effect.

SMILES | TRb SRC2 PPI | Tau fibril ThT | Tau fluor cs | Tau FP inhib | TexasRed fluor
Cc1ccc(C(=O)/C=C/Nc2cccc([N+](=O)[O-])c2)o1 | -7% | 14µM* | ? | 1% | -6%
CCOC(=O)c1sc(NC(C)=O)cc1C | 0% | -4% | -2% | -6% | 1%
Cc1cc(C(=O)N/N=C/c2cc(Cl)cc([N+](=O)[O-])c2O)n[nH]1 | -6% | 13µM* | ? | -11% | -4%
Cc1ccccc1C1CC(=O)Oc2ccc(O)cc21 (stereo unspecified) | 2%[201 µM] | ? | -23%[126 µM] | -11%[126 µM] | -5%[201 µM]
O=C(CN1CCN(c2ccccc2)CC1)Nc1ccc2c(c1)CCC2 | 7% | -12% | -18% | 3% | 1%
COc1ccc(-n2nc3ccccc3n2)cc1 | -2% | -4% | -1% | 10% | -1%
Cn1cc(/C=C/C(=O)c2ccccc2)c2ccccc21 | 0% | ? | ? | -6% | -6%
COc1cccc(Nc2nc(-c3cccc(N4C(=O)c5ccccc5C4=O)c3)cs2)c1 | 3% | ? | 7.9µM*[quencher] | ? | 0%
NNc1nc2c(F)cc(F)cc2s1 | -5%[53 µM] | 13µM* | ? | -5% | -1%[53 µM]
O=C(Nc1ccc2[nH]c(=S)sc2c1)c1ccccc1 | 0% | -16% | -12% | 3% | -2%
COc1ccccc1N(O)C1CC(=O)N(c2ccc(Br)cc2)C1=O (stereo unspecified) | -11% | 14µM* | ? | ? | -8%
Cc1ccc(NC(=O)CSc2nc3ccc(Br)cc3[nH]2)c(C)c1 | -3% | 9% | ? | 22µM* | -3%
O=c1c(OC2OC(CO)C(O)C(O)C2O)c(-c2ccc(O)c(O)c2)oc2cc(O)cc(O)c12 (stereo unspecified) | 7% | -18% | -9% | 4% | -16%
CCOC(=O)c1c(NC(=O)Cc2coc3cc(C)cc(C)c23)sc2c1CCC2 | ? | ? | -24% | -13% | 0.025µM*[quencher]
COc1ccc(CN2C=C3C(=O)C(C)(OC(=O)C4CCCC4)C(=O)C=C3C=C2c2ccsc2)cc1 (stereo unspecified) | 6%[11.2 µM] | 18µM*! | -7%[11.6 µM] | ? | 0%[11.2 µM]
COc1ccc(-c2nnc(SCC(=O)Nc3c(C)cccc3C)nc2-c2ccc(OC)cc2)cc1 | 2% | -1% | -10% | -8% | -2%
CCC1CN(C(=O)N2CCC(C(=O)NCCc3ccc(C)cc3)CC2)c2ccccc2O1 (stereo unspecified) | 1% | 19% | ? | -14% | -12%
Cc1cc(C)n(C(C)CC(=O)Nc2ccc(C)c(N(C)C)c2)n1 (stereo unspecified) | -10% | -1% | -6% | 3% | 1%
Clc1cccc(N/N=C(\Cc2nc3ccccc3[nH]2)c2ccccc2)c1 | 6% | ? | 7.1µM*[quencher] | ? | -1%
CCOC(=O)c1ccc(NC(=O)CCS(=O)(=O)c2ccc(Br)s2)cc1 | 1% | -3% | -17% | -3% | 2%
O=S(=O)(c1ccccc1)c1nnn2c1nc(Nc1ccccc1)c1cc(Cl)ccc12 | -3% | 11% | -11% | ? | -6%
CCN1C(=O)c2ccccc2S(=O)(=O)c2ccc(C(=O)NCc3ccccc3OC)cc21 | -2% | 2% | -19% | -2% | -3%
CN(C)c1ccc(C(c2ccccc2)c2ccc(N(C)C)cc2)cc1 | 7%[201 µM] | . | . | . | 1%[201 µM]
c1ccc(Nc2c(-c3c[nH]c4ccccc34)nc3ccccn23)cc1 | -1% | ? | 13µM*[quencher] | ? | 0%
O=[N+]([O-])c1cc(C(F)(F)F)ccc1NCCc1c[nH]c2ccccc12 | -16% | 13µM* | 10µM*[quencher] | -2% | -2%
SMILES | TRb SRC2 PPI | Tau fibril ThT | Tau fluor cs | Tau FP inhib | TexasRed fluor
Oc1cccc(Nc2ccccc2)c1 | 1% | . | . | . | 0%
NN1C(=O)/C(=C\c2ccco2)SC1=S | -1% | 32µM* | ? | ? | -16%
CCc1ccc(/C=N/N2CCN(c3ccccn3)CC2)cc1 | 6% | ? | -24% | -4% | 1%
Cc1ccc(CCNC(=O)c2cccc(Nc3nc4ccccc4nc3-n3nc(C)cc3C)c2)cc1 | 3% | 0% | -21% | ? | -2%
CCn1c(-c2cc(-c3ccccc3)sc2N)n[nH]c1=S | -8% | ? | 14µM*[quencher] | 10% | -1%
CCN(CC)CCNC(=O)c1cc2c(=O)n(C)c3cc(Cl)ccc3c2s1 | 1% | -19% | -11% | 2% | 0%
N#CC1=C(N)NC(SCC(=O)c2ccc(Cl)cc2)=C(C#N)C12CCCC2 | -3% | ? | 16µM*[quencher] | 14% | 1%
O=C(/C=C/c1ccc(Cl)cc1)N1CCN(c2ccc(Cl)cc2[N+](=O)[O-])CC1 | 10% | 7.9µM* | -20% | 2% | 1%
Cc1ccc(-c2nc(N)sc2-c2ccccc2)cc1C | 2% | ? | 10µM*[quencher] | 3% | 2%
CCOc1ccc(NC2=C(OC)C(=O)c3ccccc3C2=O)cc1 | -22% | 10µM* | ? | ? | -1%
CC(C)C(C(=O)O)N1C(=O)/C(=C/c2cccn2C)SC1=S (stereo unspecified) | -7% | ? | 7% | 1% | 1%
CCOc1ccc(S(=O)(=O)NCCc2c(C)[nH]c3c(Cl)cccc23)cc1C | -2% | -16% | 10µM*[quencher] | 7% | 2%
CCn1c(CSc2n[nH]c(N)n2)nc2cc(C(=O)O)ccc21 | 28µM* | -2% | 9% | -4% | 35µM*[fluorescent]
O=C(CSC1=NS(=O)(=O)c2ccccc21)Nc1ccccc1 | -6% | 32µM* | -16% | ? | 2%
CC1CCC2C(=O)N3CCCC3C(=O)N2C1c1ccc(Br)cc1 (stereo unspecified) | -2%[11.2 µM] | -10%[11.5 µM] | -11%[11.6 µM] | 2%[11.6 µM] | -3%[11.2 µM]
Cc1cc(C(=O)Nc2nc(-c3ccccn3)cs2)ccc1[N+](=O)[O-] | -9% | 11µM* | ? | 6% | -4%
COc1cccc(C(=O)Nc2ccc3nc(N4CCN(c5ncccn5)CC4)cc(C)c3c2)c1OC | -15% | 8.9µM* | -30% | 9% | -2%
CC(C)C(C(=O)O)N1C(=O)/C(=C/C=C/c2ccco2)SC1=S (stereo unspecified) | -9% | 13µM* | ? | 25µM* | ?
CNC(=O)c1c(N)sc2c1CCCCC2 | -3% | 18µM* | -29% | ? | -2%
O=C(/C=C/c1ccc(Cl)cc1Cl)c1ccc[nH]1 | 0% | ? | -10% | -6% | -1%
